A selection: hits, their analogues and other compounds. The true share with any hit is near 10%.
PLK1 PBD block = inhibitors of human PLK1 polo-box domain binding. Plk1 PBD binding of FITC phosphopeptide, fluorescence polarization. P53350. AID 720504. Potency, µM, most hits filed as inhibitors. 360,000 compounds, 2.8% hits; also: series mostly up to about 57 µM; nearly all actives have a fitted effect of over 65% in size
Sfp inh = blocks B. subtilis Sfp PPTase activity | Q9F4F7 | Biochemical Sfp PPTase activity, qHTS | Potency, µM, usual class: inhibitors | 310,000 compounds, 3.5% hits;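 also: the enzyme is Sfp with the accession as filed and its product quenches rhodamine fluorescence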
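Sfp 15 nM + cpd, 15 min RT; start w/ rhodamine-CoA 5 uM, BHQ-2-YbbR 12.5 uM (final); 50 mM Hepes pH 7.6, 10 mM MgCl2, 0.01% NP-40, 0.01% BSA; read 525/598 nm at 0 and 30 min.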
G9a inh = G9a (human) methyltransferase inhibition; Q96KQ7; G9a H3K9 monomethylation, AlphaScreen, 2 h; Potency, µM (series often up to 102 µM), most hits filed as inhibitors; 350,000 compounds, 8.8% hits; AID 504332; also: nearly all actives have a fitted effect of over 75% in size
Target sequence (Q96KQ7 913-1193 limits assumed): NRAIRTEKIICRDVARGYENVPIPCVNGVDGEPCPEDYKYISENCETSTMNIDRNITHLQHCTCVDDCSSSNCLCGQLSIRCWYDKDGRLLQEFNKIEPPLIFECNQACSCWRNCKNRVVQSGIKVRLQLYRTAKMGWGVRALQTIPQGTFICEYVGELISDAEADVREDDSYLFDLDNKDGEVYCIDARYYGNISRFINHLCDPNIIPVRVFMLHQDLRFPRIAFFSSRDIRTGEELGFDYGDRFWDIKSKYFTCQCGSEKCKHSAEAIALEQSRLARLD
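Step 1: enzyme (final 20 nM) with compound, 15 min RT. Step 2: substrate peptide 500 nM and SAM 20 uM, 2 h RT. Step 3: anti-H3K9me1 antibody and AlphaScreen beads, 10 min, then plate read.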
VDR inhibitor = inhibitors of human vitamin D receptor; P11473; VDR-SRC2-3 peptide fluorescence polarization, 2 h; Potency, µM, hits mostly inhibitors; 400,000 compounds, 0.93% hits; AID 504847
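Inhibition of the VDR/SRC2-3 peptide interaction is quantified by fluorescence polarization. Compounds (23 nl, pintool) incubate with the reagents for 2 hours at ambient room temperature.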
CCT modulator = modulators of cytosolic chaperonin (CCT/TRiC) activity; purified chaperonin ATPase assay, HTRF ADP detection, 30 min; activity change, % (test concentration not listed), hits read low; 360,000 compounds, 0.3% hits; AID 651819; in the data active = activity change below about -30%
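ATPase activity: ADP formed was measured by HTRF Transcreener (665/615 nm ratio) after 30 min at 37 deg C with 10 uM ATP. Compounds screened at one 76 uM concentration against 40 or 20 nM TRiC in Tris pH 7.4/KCl/MgCl2/DTT buffer.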
Mm-Cpn inhibitor = inhibitors of Methanococcus maripaludis chaperonin TRiC (MmCpn); purified Mm-Cpn ATPase, ADP Transcreener TR-FRET; Potency, µM (titrated, usually from 76.9 µM), usual class: inhibitors; 330,000 compounds, 0.031% hits; AID 504842; also: nearly all actives have a fitted effect of over 80% in size
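Eu-cryptate anti-ADP/ADP-d2 competition gives a ratio inversely related to ADP. Enzyme at 25 nM was pre-exposed to compound for 10 min, then given 10 uM ATP for 30 min, 37°C throughout.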
A number is an active result; - = inactive; ? = inconclusive; . = not tested or not shown; ! = not confirmed by another sample; [ ] = remark or other dose. Unless noted, calls follow the shape of the dose curve; as a rule, active = well fitted curve in the direction sought with a large enough effect; inconclusive = small, poorly fitted or top-dose-only effect, or another doubt; inactive = no such curve, though single readings can be large; an effect the other way counts as inactive or inconclusive.

SMILES	PLK1 PBD block	Sfp inh	G9a inh	VDR inhibitor	CCT modulator	Mm-Cpn inhibitor
O=[N+]([O-])c1ccc2nc(NS(=O)(=O)c3ccc(Cl)cc3)sc2c1	?	-	14µM	-	-	-
O=C(CCc1nnc(-c2ccc3c(c2)OCO3)o1)NCCc1ccccc1F	12µM	-	-	?	-	-
COc1ccc(OC)c(NC(=O)CCNS(=O)(=O)c2cccc3nonc23)c1	-	-	?	-	-	-
CCCn1cc(S(=O)(=O)c2ccc(Cl)cc2)c(=O)c2cc(OC)ccc21	3µM	-	-	?	-	-
COc1ccc(N2CCN(CC(=O)c3ccccc3)CC2)cc1	?	-	11µM	-	-	-
COc1cccc(NC(=O)CSc2nc3cc(OC)c(OC)cc3c3nc(-c4ccccc4)nn23)c1	.	.	?	-	.	.
Cc1c(C(=O)N2CCCC2)oc2c1-c1nn(CC(=O)NC(C)c3ccccc3)cc1CC2 (stereo not drawn)	.	.	-	-	.	.
CCN(C(=O)c1cc2c(s1)-c1c(C)cccc1OC2)c1cc(C)ccc1C	.	.	-	-	.	.
O=C(NCc1ccco1)c1ccc(C(=O)NCc2ccco2)cc1	-	.	.	-	-	.
COc1ccc(C(=O)CCN2CCC(C)CC2)cc1	?	-	15.8µM	79.4µM	-	-
COc1cc([N+](=O)[O-])ccc1-c1ccc(C(=O)Nc2ccc(NC(C)=O)cc2)o1	-	10µM	8.9µM	-	-	-
COc1cc(C/C=C\c2ccccc2)c(OC)cc1O	.	45µM	.	45µM	.	.
O=C1c2c(O)cc(O)cc2O[C@H](c2ccc(O)c(O)c2)[C@H]1O	-	-	10µM	-	-	-
COc1ccc2c(c1)c1c(c(=O)n(-c3ccc(OC)c(OC)c3)c(=O)n1Cc1ccccc1F)n2C	.	.	?	-	.	.
CC[C@H](C)[C@H](NC(=O)[C@@H](NC(=O)[C@@H](CC(=O)NO)Cc1ccccc1)[C@@H](C)CC)C(=O)O	.	-	.	-	.	.
CC(=Nc1cc(C(=O)c2ccccc2)ccc1N)C1=C(O)CC(C)(C)CC1=O	30µM	-	-	-	-	-
COc1ccc2[nH]cc(CCNc3cc(-c4cccc(C#N)c4)ncn3)c2c1	.	-	-[0.501 µM]	-	.	.
Cc1ccc(C(=O)N(CCCN(C)C)c2nc3ccc(Cl)cc3s2)cc1C	-	56µM	71µM	-	-	-
CCC(C)c1ccc(O[C@@H]2O[C@H](CO)[C@@H](O)[C@H](O)[C@H]2NC(C)=O)cc1 (stereo partly drawn)	.	-	.	-	.	.
O=S(=O)(NC1=NCCCCC1)c1ccc(Cl)cc1	-	-	-	-	-	-
CCc1cccc(C)c1NC(=O)CCn1c(=O)c2cccn2c2ccccc21	.	.	-	-	.	.
O=C(O)C1Cc2ccccc2CN1C(=O)CCl (stereo not drawn)	-	-	8.91µM	-	-	-
COc1ccc(CCn2c(C)c(C(C)=O)c3cc(OC(=O)c4ccco4)ccc32)cc1OC	24µM	-	-[12.7 µM]	-	-	-
Cc1ccsc1/C=N/NC(=O)CNC(=O)c1ccccc1	-	-	-	-	-	-
Cc1ccc(-c2cc(C(=O)N3CC(C)OC(C)C3)c3ccccc3n2)o1 (stereo not drawn)	-	.	10µM	-	-	-
SMILES	PLK1 PBD block	Sfp inh	G9a inh	VDR inhibitor	CCT modulator	Mm-Cpn inhibitor
CC[N+](C)(C)CC/C=C1/c2ccccc2Sc2ccc(Cl)cc21	-	-	?	-	-	-
COc1ccc(C(=O)NNC(=O)CSc2ccccc2)cc1	-	-	.	-	-	-
O=C1/C(=C\c2ccccn2)SC(=S)N1c1ccc(S(=O)(=O)Nc2nccs2)cc1	?	56.2µM	.	-	-	-
CCCCCNc1nc(-c2ccccc2)cs1	.	-	?	.	.	-
CC(C)C1NC2(C(=O)c3ccccc3C2=O)C2C(=O)N(c3ccc(F)cc3)C(=O)C12 (stereo not drawn)	?	25µM	?	-	-	-
CCc1cccc2c(C(=O)CSc3nnc(-c4ccncc4)n3C)c[nH]c12	-	?	32µM	-	-	-
CCC(C)c1ccc(OCC(=O)Nc2cccc3ccc(C)nc23)cc1 (stereo not drawn)	.	.	-	-	.	.
CCN(CC)CCOc1ccccc1OC	-	-	22.4µM!	-	-	-
COc1cc(C2Nc3c(F)cccc3C3C=CCC32)cc(Br)c1OC (stereo not drawn)	-	40µM	.	-	-	-
O=C(NC(C(=O)c1ccccc1)n1c(=O)cc[nH]c1=S)c1ccccc1 (stereo not drawn)	27µM	?	14µM	-	-	-

Bioassay records deposited in PubChem by National Center for Advancing Translational Sciences (NCATS).
